Hit rate of the full screen: of about 85,000 compounds, about 5,100 (6%) were called active.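 Rule for the calls: active = viability at or below 40%; inactive = viability above 40%.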 This excerpt belongs to a sample that is enriched for actives.

A word on the viability: it is a read-out of living cells in per cent, often relative to untreated cells.

This assay is described as follows: H69AR cell viability reduction – human, 86K library, primary screen (AID 598).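 Note: multidrug resistant small cell line overexpressing MRP-1 efflux transporter; 100% = mean luminescence of untreated control wells.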 Conditions: H69AR lung tumor viability, ATP luminescence, 72 h; at 10 µM; stronger effect = lower value.
On to `COc1ccc(-n2nnnc2SCc2nc(N)nc(N3CCOCC3)n2)cc1`, for which the viability was 94.2% (inactive).

On to `CCOc1ccc(N(CC(=O)OC)S(=O)(=O)c2c(C)noc2C)cc1`, for which the viability is 96.6% (inactive).

Regarding `Cc1ccc(NC(=O)N2CCC(O)(c3cccnc3)CC2)cc1`, the viability was 78.4% (inactive).

On to `Cc1cccc(C)c1NC(=O)CSc1nnc(-c2ccccc2)n1Cc1ccc2c(c1)OCO2`, for which the viability was 72.2% (inactive).

Take `CCOC(=O)Nc1sc(C(=O)N(C)C)c(C)c1C(=O)OCC`: the viability was 84.2% (inactive).

Turning to `Cc1nc2ccc(C(=O)O)cc2[nH]1`, the viability was 91.7% (inactive).

Consider `O=C(Nc1ccccc1)c1ccc2c(c1)OCO2`, for which the viability is 82.3% (inactive).

As to `Cc1cc(C)c2c(c1)cc(C)c1nnc(SCC(=O)Nc3cc(C)on3)n12`, the viability is 16.8% (active).

As to `CCN1CCN(c2c(Cl)cccc2NC(=O)c2ccc(Br)o2)CC1`, the viability was 90.5% (inactive).

On to `CCC1CCCCN1CCCNC(=O)C1CCC(Cn2c(=O)[nH]c3ccccc3c2=O)CC1` (configuration not stated), for which the viability was 77.4% (inactive).

Take `COCCn1c(-c2ccc(OC)c(OC)c2)nc2ccccc21`: the viability is 92.7% (inactive).

On to `C=CCn1c(SCc2c(C)noc2C)nc2sc3c(c2c1=O)CCC(C)C3` (configuration not stated), for which the viability was 29.4% (active).

Consider `COc1cccc(-c2nnc(NC(=O)c3ccc(S(=O)(=O)N(CC(C)C)CC(C)C)cc3)o2)c1`, for which the viability is 13.2% (active).

For the molecule `COC(=O)CNC(=O)c1ccccc1F`, the viability was 85.2% (inactive).

In the case of `COc1cc2c(cc1OC)CN(C(=O)c1cc(=O)c3ccccc3o1)CC2`, the viability was 18.1% (active).

`Cc1ccc(OCC(=O)N/N=C\c2ccco2)c(C)c1`: the viability is 93.4% (inactive).

For the molecule `Cc1cccc(N2CCN(C(=O)c3cc4c(=O)[nH]c5ccccc5c4n3C)CC2)c1C`, the viability was 36% (active).

With `Cc1ccc2nc(SC(C)C(=O)NCc3ccco3)[nH]c2c1` (configuration not stated), the viability was 85.7% (inactive).

`COc1ccccc1-n1c(CNC(=O)c2ccccc2)nnc1SCC(=O)Nc1nnc(C)s1`: the viability is 108% (inactive).

As for `Oc1ccc(-c2csc(Nc3cccnc3)n2)cc1`, the viability is 54.4% (inactive).

Consider `Cc1ccc2nc(-c3ccc(SCC(=O)Nc4cc(C)on4)nc3)[nH]c2c1`, for which the viability is 10.7% (active).

Turning to `COc1cccc(NC(=O)CN(C)S(=O)(=O)c2ccc(C)cc2)c1`, the viability is 89.9% (inactive).

As to `O=C(c1ccc(Cl)c(Cl)c1)N1CCCC1`, the viability was 95.3% (inactive).

Take `COC(=O)Nc1ccc(S(=O)(=O)N2CCN(CCN3C(=O)C4C5C=CC(C5)C4C3=O)CC2)cc1` (configuration not stated): the viability was 79.9% (inactive).

For `CCN1CCN(Cc2c(O)ccc3c(=O)c(-c4ccc(OC)c(OC)c4)c(C(F)(F)F)oc23)CC1`, the viability is 104% (inactive).

With `O=C1C=C(c2ccc(Cl)cc2)C(=O)N1Nc1ccccc1`, the viability was 1.17% (active).

Take `C=CCN(C(=O)Cn1ncc2c1-c1cc(C)ccc1OC2)c1ccccc1`: the viability was 84.9% (inactive).

As to `COC(=O)c1ccccc1NC(=O)Cc1ccccc1OC`, the viability was 94.2% (inactive).

`CCOC(=O)c1c(C)[nH]c(C(=O)COc2ccc3c(c2)OCO3)c1C`: the viability was 81.1% (inactive).

Consider `COc1ccc(-c2nn(-c3ccccc3)cc2C(=O)Nc2nccs2)cc1OC`, for which the viability is 17.2% (active).

`COc1ccc(C(=O)Nc2ccc(CN3CCOCC3)cc2)cc1`: the viability is 98.4% (inactive).

With `Cc1cc(NC(=O)CSc2nc(C(C)C)nc3sc4c(c23)CCC(C)C4)no1` (configuration not stated), the viability was 6.01% (active).

Take `CCCn1nnc2sc3c(c2c1=O)CCC(C)C3` (configuration not stated): the viability was 96.7% (inactive).

For the molecule `COC(=O)C1=C(C)N=C2SC(C)C(=O)N2C1/C=C/c1ccccc1` (configuration not stated), the viability is 85.8% (inactive).

In the case of `CCOC(=O)N1CCN(C(=O)c2ccc(CN(c3ccc(C)c(C)c3)S(C)(=O)=O)cc2)CC1`, the viability was 70.5% (inactive).

As to `CCOC(=O)c1[nH]c2c(c1C)C(=O)CC(c1ccc(N(C)C)cc1)C2` (configuration not stated), the viability was 100% (inactive).

As to `NC(=O)C1(N2CCCCC2)CCN(C2CC(=O)N(Cc3ccc(N4CCCC4=O)cc3)C2=O)CC1` (configuration not stated), the viability is 100% (inactive).

With `CCCCNC(=O)CSc1nc2n[nH]c(C)c2c(=N)n1-c1cccc(Cl)c1C`, the viability was 15.5% (active).

Take `Nc1nonc1-c1nc2ccccc2n1CCC(=O)O`: the viability is 109% (inactive).

`COc1ccc(Nc2ncc(C(=O)N3CCN(c4ccccc4OC)CC3)c3ccccc23)cc1`: the viability was 80.8% (inactive).

Turning to `Cc1ccc(CN(N=Nc2nonc2N)c2nonc2N)c(C)c1`, the viability is 79.6% (inactive).

Turning to `Cc1ccc(S(=O)(=O)NCC(C)NS(C)(=O)=O)cc1` (configuration not stated), the viability is 95.2% (inactive).

Consider `Cc1cccc(N(C(=O)c2ccc(CN3CCOCC3)o2)C(C(=O)NC2CCCCC2)c2ccc(F)cc2)c1` (configuration not stated), for which the viability was 103% (inactive).

As for `CC(C)OC(=O)CN1C(=O)C(=O)c2ccccc21`, the viability was 13.1% (active).

On to `COC(=O)CSc1nc(C)c2ccc(OC)cc2n1`, for which the viability was 86.5% (inactive).

In the case of `CC(=O)c1ccc(S(=O)(=O)N2CCN(c3nc4c(C)c(C)ccc4cc3C#N)CC2)cc1`, the viability is 36% (active).

For `Cc1c(Nc2nc3ccccc3nc2NS(=O)(=O)c2cccs2)c(=O)n(-c2ccccc2)n1C`, the viability is 85.5% (inactive).

Take `O=C(COC(=O)c1ccc(S(=O)(=O)N2CCc3ccccc3C2)cc1)NC(=O)NCc1ccco1`: the viability was 18.3% (active).

On to `O=C(Cc1c(O)c2ccccc2[nH]c1=O)NCc1ccccc1`, for which the viability was 101% (inactive).

For `COc1ccc2oc(=O)c(C(=O)N3CCN(c4ccccc4F)CC3)cc2c1`, the viability is 108% (inactive).

As to `O=C(NCc1ccc(Cl)c(Cl)c1)c1cccnc1`, the viability is 94.2% (inactive).

`O=S(=O)(Cc1cc(Sc2ccccc2)nc(-c2ccccc2)n1)c1ccccc1`: the viability was 84.3% (inactive).

Regarding `Cc1sc2nc(SCC(N)=O)n(C)c(=O)c2c1C`, the viability is 84.1% (inactive).

As for `CC(C)c1ccc(NC(=O)NC2CCCCC2)cc1`, the viability is 25.6% (active).

As for `CCn1c(C)nc2c1C(=O)c1ccccc1C2=O`, the viability is 69.1% (inactive).

Consider `CC(C)(C)C(=O)c1cnc(Nc2ccccc2)s1`, for which the viability was 55% (inactive).

Turning to `CCOC(=O)CSc1nc2ccc(C)cc2[nH]1`, the viability is 89.4% (inactive).

Turning to `CCOc1cc(NC(=O)c2cnccn2)c(OCC)cc1NC(=O)c1ccc(C)cc1`, the viability was 110% (inactive).

`O=C(NCc1ccco1)c1nc(-c2ccccc2)n(-c2ccccc2)n1`: the viability was 75% (inactive).

`Cn1c(SCC(=O)NC2CCCCC2)nnc1-c1cc2ccccc2o1`: the viability is 91% (inactive).

For `O=C(NCc1cccnc1)Nc1ccccc1F`, the viability is 98.8% (inactive).

For `CCCn1c(=O)c2ccccc2n2c(SCC(=O)/C(C#N)=C(\C)N)nnc12`, the viability is 79.8% (inactive).

Turning to `CCOC(=O)c1sc(=S)n2c1[nH]c(=O)c1ccc(C(=O)OC)cc12`, the viability was 36.7% (active).

For `Cc1cc(C)c2nc(N3CCCC3)c(C#N)cc2c1`, the viability was 91.6% (inactive).

`CNC(=O)c1nnc(Cc2ccc(Cl)cc2)o1`: the viability is 97.8% (inactive).

In the case of `COc1ccc(C2(CNC(=O)C(c3ccccc3)c3ccccc3)CCOCC2)cc1OC`, the viability was 74.8% (inactive).

Regarding `COc1ccc(C(C#N)N2N=C(C)CC2(C)C)cc1` (configuration not stated), the viability is 104% (inactive).

Source of the values: PubChem BioAssay AID598 (SRMLSC, 2007).
